Source: PubChem
Rows were chosen to be rich in hits. Some 11% of all compounds tested hit in one or more screens of this group.
ALDH1A1 block: ALDH1A1 (human) enzyme inhibition; Purified ALDH1A1, NADH fluorescence, propionaldehyde substrate; AID 1030; Potency, µM (highest dose often 75.3 µM), for inactives: top-dose activity, negative = inhibition, most hits filed as inhibitors; 7.3% of 220,000 active; active = well fitted inhibition curve with a large enough effect, not every such curve was filed as active; inconclusive = small, poorly fitted or top-dose-only effect, or another doubt; inactive = no such curve, though single readings can be large or run the other way;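 note: potency is the fitted concentration of half-maximal effect; plate controls were no enzyme wells and a reference inhibitor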
PNC inhibitor: perinucleolar compartment assembly inhibition | PC3M PTB-GFP, PNC prevalence imaging, 16 h; active compounds read low | 3.1% of 140,000 active | activity change (PNC), negative = inhibition, % at 10 µM;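 active = readout at or below -70, meaning at least 70% loss of cells showing the perinucleolar compartment, a nuclear body marking cancer cells; inconclusive = readout between -30 and a set limit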;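 note: plate controls were DMSO wells for no effect and camptothecin positive control wells for full effect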
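PC3M cells stably expressing PTB-GFP, 750–1000 cells/well, treated 16 h at 37 °C with compound (23 nl of library stock), in duplicate. After paraformaldehyde fixation and Hoechst stain, imaged at 20x; PNC prevalence scored by image analysis.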
HPGD inh: blocks human HPGD enzyme activity; P15428; purified HPGD, NADH fluorescence kinetic, PGE2 substrate; Potency, µM, for inactives: at the top dose activity change, negative = inhibition, actives largely listed as inhibitors; 4.3% of 150,000 active; active = well fitted inhibition curve with a large enough effect, not every such curve was filed as active; inconclusive = small, poorly fitted or top-dose-only effect, or another doubt; inactive = no such curve, though single readings can be large or run the other way; note: potency is the fitted concentration of half-maximal effect; % is set by controls: 0 for no effect and ±100 for the full control effect
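NADH formation kinetics: reaction with 30 uM PGE2 and 1 mM NAD+ (final), 20 nM enzyme, Tris-HCl pH 8 with Tween 20, after 15 min compound preincubation at room temperature. Fluorescence change, last versus first of five reads.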
HTT aggregate: reduces HttQ103-GFP aggregates in PC12 cells. AID 1688. Potency, µM (highest dose often 46.1 µM), inactives show at the top dose activity change, negative = inhibition, usual class: inhibitors. PC12 HttQ103-GFP aggregates, Acumen cytometry, 40 h. 1.1% of 220,000 active; note: potency is the fitted concentration of half-maximal effect; % is set by controls: 0 for no effect and ±100 for the full control effect; nearly all actives have a fitted effect of over 60% in size
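PC12 cells with ecdysone-inducible HTT exon1 Q103-GFP, induced by 100 nM tebufenozide, given compounds in a concentration series. GFP aggregates (1–25 um, 6 SD above background) counted in lysates by laser-scanning cytometry, 488 nm excitation.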
HTT ATP protect: protects HTT-Q103 PC12 cells, measured by ATP. PC12 HTT-Q103 induced, cytoprotection, ATP luminescence, 40 h. Potency, µM (titrated, usually from 56.4 µM), for inactives: cytoprotection (ATP increase), hits mostly activators. 0.14% of 230,000 active. AID 1471; note: potency is the fitted concentration of half-maximal effect; % of control where 0% means no effect; nearly all actives have a fitted effect of over 45% in size
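Cells were plated at 1500 per well in phenol red-free DMEM with 5% equine and 5% calf serum. Tebufenozide (100 nM final) and compounds were added, then ATPlite reagent, and luminescence was read.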
CBFb RUNX1 block: inhibitors of human CBF-beta and RUNX1 interaction. Q01196+Q13951. AlphaScreen CBFb-His/RUNX1-biotin binding, biochemical. Potency, µM (titrated, usually from 59.8 µM), for the others: top-dose activity, negative = inhibition, actives largely listed as inhibitors. 230,000 tested, under 10 active; note: % of control where 0% means no effect
Target sequence (Q01196 whole entry, looked up): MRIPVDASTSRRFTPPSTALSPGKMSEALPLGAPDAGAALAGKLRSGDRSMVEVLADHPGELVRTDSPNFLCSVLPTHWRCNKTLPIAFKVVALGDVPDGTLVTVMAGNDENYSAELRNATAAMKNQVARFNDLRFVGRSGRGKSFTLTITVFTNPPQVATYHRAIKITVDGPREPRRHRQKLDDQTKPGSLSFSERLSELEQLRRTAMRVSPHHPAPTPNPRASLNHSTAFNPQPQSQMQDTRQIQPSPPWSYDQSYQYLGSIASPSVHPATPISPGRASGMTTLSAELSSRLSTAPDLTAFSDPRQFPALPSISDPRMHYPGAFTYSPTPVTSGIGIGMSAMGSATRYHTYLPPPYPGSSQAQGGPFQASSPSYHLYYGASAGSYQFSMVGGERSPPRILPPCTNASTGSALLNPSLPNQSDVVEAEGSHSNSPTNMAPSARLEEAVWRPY
Target sequence (Q13951 whole entry, looked up): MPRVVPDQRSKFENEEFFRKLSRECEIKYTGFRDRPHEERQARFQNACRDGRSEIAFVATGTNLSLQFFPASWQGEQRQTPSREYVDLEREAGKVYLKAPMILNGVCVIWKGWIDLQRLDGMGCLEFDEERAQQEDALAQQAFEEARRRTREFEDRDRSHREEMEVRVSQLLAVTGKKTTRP
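AlphaScreen proximity signal reports loss of binding between His-tagged CBF-beta and biotin-labelled RUNX1, each at 30 nM. Proteins are pre-associated for 20 minutes, compounds added for 15 minutes, then beads for 90 minutes, all at ambient temperature.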
* hit, by the source's call; ? = inconclusive; . = not tested or not shown; [ ] = dose if it differs, or a comment. Unless noted, calls come from the whole dose curve; as a rule, active = well fitted curve in the direction sought with a large enough effect; inconclusive = small, poorly fitted or top-dose-only effect, or another doubt; inactive = no such curve, though single readings can be large; an effect the other way counts as inactive or inconclusive.

SMILES | ALDH1A1 block | PNC inhibitor | HPGD inh | HTT aggregate | HTT ATP protect | CBFb RUNX1 block
COCCn1c(=O)c(-c2ccc(Cl)cc2)nc2cnc(OCc3ccccc3)nc21 | ? | . | . | . | -3.9% | .
Nc1cc(-c2ccccc2)nn1S(=O)(=O)c1ccc(Br)cc1 | 15.8µM* | 21.1 | -20.5% | -11.4% | ? | -6.9%
CN=CC1=C(O)c2ccccc2C1=O | -1.1% | 67.1 | -7.1% | 10.8% | 7.8% | 1.4%
C[C@@H](NC(=O)C1(N)CCCC1)C(=O)O | 15.9%[13.5 µM] | . | -4.7% | . | 17.3%[10 µM] | .
Cc1ccc(C2CC(c3ccccc3)=NN2C(=S)Nc2ccccc2)o1 (centres undefined) | 2µM* | -87.7* | 17.8µM* | ? | -53.8%[10 µM] | -3.0%
COc1cc(C=C2C(=O)c3ccccc3C2=O)cc(OC)c1OC | 1.58µM* | . | . | -17.1% | -26.0% | -11.4%
COc1cccc(NC(=O)CN2CCN(S(=O)(=O)c3ccc(C(C)C)cc3)CC2)c1 | 22.4µM* | -27.9 | -14.9% | 16.7% | -8.3% | 2.3%
COC(=O)c1cc(C(=O)OC)cc(-n2c(C)cc(C=O)c2C)c1 | ? | . | . | 22.5% | -23.8% | 6.1%
CCc1ccc(Nc2nnc(SCC(=O)Nc3cccc(S(=O)(=O)NC4=NCCCCC4)c3)s2)cc1 | 17.8µM* | 0.0 | ? | 5.9% | -15.8%[10 µM] | 1.4%
CC(C)OCCCNC(=O)C1CCC(CNS(=O)(=O)c2ccccc2)CC1 (centres undefined) | 3.55µM* | 7.0 | ? | -0.7% | . | -2.8%
COc1ccc(C2=NCC(CSc3nccc(=O)[nH]3)S2)cc1 (centres undefined) | ? | -11.9 | 14.1µM* | 10.0% | -26.6% | -5.2%
CCN1CCN(C(=O)Cn2cnc3sc(C)c(S(=O)(=O)N4CCN(c5ncccn5)CC4)c3c2=O)CC1 | 11.4% | . | . | 1.1% | -17.7% | 5.5%
CC(=O)OCOC(c1ccc2ccccc2c1)P(=O)(OCOC(C)=O)OCOC(C)=O (centres undefined) | 2.0% | . | . | . | 14.1% | 21.4%
O=C(COc1ccc2ccc(=O)oc2c1)N1CCc2ccccc21 | ? | . | . | 13.4% | -31.6% | 9.9%
CN1CCN(c2ncc3ncc(=O)n(C4CC4)c3n2)CC1 | ? | . | . | . | 9.5% | .
Oc1ccc(/C=N/NC(=S)N2CCOCC2)cc1 | 14.1µM* | . | . | 3.0% | -84.9% | -11.2%
CC1=C(c2ccc(NN=C(C#N)C#N)cc2)NNC(=O)C1 | . | . | . | 12.6µM* | -52.1% | .
Cc1c(N=C2C(=O)Nc3ccccc32)c(=O)n(-c2ccccc2)n1C | ? | 19.3 | -2.0% | -1.3% | 7.9% | -2.0%
CNc1nc(-c2ccc3c(c2)CCN3S(=O)(=O)c2ccccc2)c(C)s1 | 8.91µM* | . | . | -13.1%[9.22 µM] | 16.4%[10 µM] | -19.8%
CCCCOc1ccc(C(=O)N/C(=C/C=C/c2ccccc2)C(=O)NCCO)cc1 | 1.0% | ? | -9.5% | 13.3% | 6.6%[10 µM] | 11.2%
O=C1c2ccccc2C(=O)C1c1ccc(Br)cc1 | . | . | . | 13.2% | -268.7% | .
COc1cc(C(=S)N2CCCC2)cc(OC)c1O | -98.7% | ? | 20µM* | 7.6% | 5.0%[10 µM] | 0.6%
O=C(Oc1c(-c2ccccc2)c(=O)n2c3c(cccc13)CC2)c1ccc(F)cc1 | . | . | . | -1.0%[9.22 µM] | 4.8%[10 µM] | 5.9%
Cc1cccc(C)c1NC1=NC2(CCCCC2)N=C(N)N1 | 2.1% | 8.7 | -19.5% | . | 0.631µM* | 2.0%
O=C(Nc1ccccc1)c1nnsc1S(=O)c1ccc(Cl)cc1 (centres undefined) | 1.78µM* | -18.2 | 7.94µM* | ? | -102.5% | 4.0%
SMILES | ALDH1A1 block | PNC inhibitor | HPGD inh | HTT aggregate | HTT ATP protect | CBFb RUNX1 block
COCCN(C(=O)Cc1cccs1)C(C(=O)NCc1ccc(OC)cc1)c1ccc(C)cc1 (centres undefined) | 2µM* | 7.6 | -27.4% | ? | 22.5%[10 µM] | 6.5%
COc1ccc(C(=O)N/C(=C\c2cn(C)c3ccccc23)C(=O)OCCN(C)C)cc1 | 2.9% | . | . | 4.1%[9.22 µM] | 17.7%[10 µM] | 5.5%
COC(=O)c1ccc(CSc2nc3sc(C(=O)O)c(C)c3c(=O)[nH]2)cc1 | ? | . | . | -5.3% | 6.8% | 4.2%
Cn1cccc1C(=O)N1CCC2(CCN(Cc3ccccc3)CC2)CC1 | 1.4% | . | -0.9% | . | -11.1% | .
CCNC(=S)N(Cc1cc2cccc(C)c2[nH]c1=O)C1CCCC1 | ? | -119.3* | -22.6% | 5.4% | 6.3%[10 µM] | -5.5%
O=C(N/N=C/c1ccc2c(c1)OCO2)c1cc(-c2ccncc2)nc2ccccc12 | 1.8% | -21.1 | 28.2µM* | 21.3% | . | -3.3%
Cc1ccc(C(=O)NC(=S)Nc2cccc(-c3nc4ccccc4s3)c2)cc1 | 11.2µM* | -112.5* | -8.1% | 14.0% | -8.2%[10 µM] | 0.2%
CCn1cc(C(=O)NCc2ccccc2OC)c(=O)c2cc(S(=O)(=O)N(C)C)ccc21 | 3.16µM* | 20.2 | -20.1% | 2.4% | -12.2% | 13.3%
O=C(NC(=S)Nc1ccc(Oc2ccc(Cl)cc2)cc1)c1ccccc1 | 8.91µM* | 53.4 | -15.9% | ? | -34.3% | -4.2%
Cc1noc(C)c1-c1nc(N2CCN(C)CC2)c2ccccc2n1 | 9.0% | . | . | . | -44.2% | .
COC(=O)c1cccc(-c2ccc(/C=N/N3C(=O)C4C5C=CC(C6CC56)C4C3=O)o2)c1 (centres undefined) | 14.1µM* | . | . | . | . | -11.4%
COc1ccccc1C1=Nn2c(nnc2-c2ccccc2O)SC1 | . | . | . | . | . | -5.4%
CC1CCc2c(C(=O)Nc3ccccn3)csc2C1 (centres undefined) | . | . | . | -8.4%[9.22 µM] | -24.2%[10 µM] | 18.1%
C/C(CCC(=O)OC[C@@H]1O[C@H](C#Cc2ccccc2)C=C[C@@H]1Oc1ccc(C)cc1)=N/OC[C@@H](C)[C@H](OCc1ccccc1)C(C)C | -0.8%[13.5 µM] | . | . | . | -12.3%[10 µM] | 22.3%[13.1 µM]
COCCNC(=S)N(Cc1cccs1)Cc1cc2cccc(C)c2[nH]c1=O | 12.6µM* | . | . | 13.8%[9.22 µM] | -9.5%[10 µM] | 10.7%
CC(/C=N/NC(=O)c1cc(-c2ccncc2)nc2ccccc12)=C\c1ccco1 | ? | -87.1* | -21.1% | ? | -111.0% | -29.7%
NC(=O)c1ccc(N=Nc2c(-c3ccccc3)[nH]n(-c3ccccc3)c2=O)cc1 | 10.1% | . | . | 0.3% | -2.8% | 0.1%
Cc1ccc(-c2cc(C(=O)N/N=C/c3ccco3)[nH]n2)cc1 | -1.6% | -0.3 | -9.4% | -2.7% | -16.8% | 5.9%
O=C1/C(=C/c2cccc(O)c2)SC(=S)N1CC1CCCO1 (centres undefined) | . | . | . | -26.4%[9.22 µM] | 8.7%[10 µM] | -13.7%
